# Compound activity: PubChem, The Scripps Research Institute Molecular Screening Center
# An excerpt weighted towards active compounds, which were near 3.4% of everything screened.
# GPR151 activ = human GPR151 activation. PathHunter beta-arrestin GPR151 cells, luminescence. activation, % at 11.2 µM. 650,000 tested, 1% active; in the data active = activation above about 4.9%
# Target sequence (Q8TDV0 whole entry, looked up): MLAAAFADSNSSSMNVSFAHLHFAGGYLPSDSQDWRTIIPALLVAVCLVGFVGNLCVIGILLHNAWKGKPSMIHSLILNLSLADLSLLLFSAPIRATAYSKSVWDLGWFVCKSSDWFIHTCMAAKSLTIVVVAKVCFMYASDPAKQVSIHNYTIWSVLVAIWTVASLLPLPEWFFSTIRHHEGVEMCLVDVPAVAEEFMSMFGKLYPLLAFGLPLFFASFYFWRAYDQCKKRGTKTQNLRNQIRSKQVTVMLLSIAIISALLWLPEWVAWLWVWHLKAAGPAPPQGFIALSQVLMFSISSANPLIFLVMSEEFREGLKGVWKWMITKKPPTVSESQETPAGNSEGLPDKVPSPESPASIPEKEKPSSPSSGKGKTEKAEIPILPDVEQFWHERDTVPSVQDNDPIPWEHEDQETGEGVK
# MITF inh = human MITF inhibition, primary screen. O75030. AlphaScreen MITF homodimerization, bead proximity signal. inhibition, % at 2.6 µM. 650,000 tested, 0.91% active. AID 1259374; in the data active = inhibition above about 50%
# TEAD-YAP inh = TEAD-YAP interaction inhibition | HEK-TIYL cells, TEAD-Gal4/YAP UAS-luciferase luminescence | inhibition, % at 9.12 µM | 640,000 tested, 1.4% active | AID 1259422; in the data active = inhibition above about 32%
# FBW7 activator = activators of human E3 ligase FBW7 | Q969H0 | AlphaScreen FBW7–phospho-cyclin E peptide binding, activator screen | normalized activity (activation), % at 26.1 µM | 650,000 tested, 0.13% active | AID 1259310; in the data active = normalized activity above about 1.9%;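 note: purified mutant Fbw7 with reduced substrate affinity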
# MITF inh conf = confirmation of human MITF inhibitors; shares compounds with MITF inh; 4,700 tested, 16% active; AlphaScreen MITF homodimerization, biotin/His-MITF beads; AID 1259372; inhibition, % at 2.6 µM;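 active = inhibition above a cutoff derived from the DMSO control wells, cut at about 28% in these data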;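 note: inhibitors lower the bead chemiluminescence by keeping MITF from dimerizing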
# AlphaScreen DR = AlphaScreen optical interference, dose response counter-screen | 480 tested, 6% active | AlphaScreen optical interference counterscreen, cell-free | shares compounds with MITF inh | IC50, µM; call rule not given here
# AS interf ctr = counter-screen: compounds optically interfering with AlphaScreen | shares compounds with MITF inh | LysRS AlphaScreen counterscreen, signal interference, triplicate | inhibition, % at 2.6 µM | 4,700 tested, 7.6% active | AID 1259376;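 active = inhibition above a cutoff derived from the DMSO control wells, cut at about 30% in these data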
# Numbers stand for hits; n = inactive; x = not tested or not shown.
SMILES,GPR151 activ,MITF inh,TEAD-YAP inh,FBW7 activator,MITF inh conf,AS interf ctr,others
CC(=O)N1N=C2CCCCC2C1C(C)C (configuration not stated),n,n,n,n,x,x,
OC(CNCc1ccccn1)c1ccccc1 (configuration not stated),n,54.0,n,n,n,43.4,
CC(C)[C@H]1NC(=O)[C@H]2CN(C(=O)NCc3ccccc3)CCN2C1=O,n,70,n,n,68,n,AlphaScreen DR=n
Clc1ccccc1CN1CCC(N2CCCCC2)CC1,n,n,n,n,x,x,
CCS(=O)(=O)c1ccc2oc(SCc3cn4ccsc4n3)nc2c1,n,n,n,n,x,x,
O=C(CN1C(=O)c2ccccc2C1=O)NC1CCCCC1,n,53,n,n,n,n,
CCOC(=O)c1ccc(NC(=O)CCOc2ccccc2)cc1,n,74.6,n,n,n,n,
O=C(c1cc([N+](=O)[O-])cc([N+](=O)[O-])c1)n1cnc2ccccc21,n,n,n,n,x,x,
CNC(=O)c1cc2cc(Br)ccc2oc1=O,n,n,n,n,x,x,
Cc1cccnc1NCc1ccc(O)c2ncccc12,n,64,n,n,52,91,
O=C(O)C1CC=CCC1C(=O)Nc1nncs1 (configuration not stated),n,53,n,n,48,n,AlphaScreen DR=n
NC(=O)NC(c1ccccc1)c1cccc(Cl)c1 (configuration not stated),n,n,n,n,x,x,
O=C1COc2cc(-c3c(N4CCc5ccccc54)c(=O)c3=O)ccc2N1,n,n,n,n,x,x,
CCn1c2ccccc2c2cc(CN3CCN(Cc4ccc(C(F)(F)F)cc4)CC3)ccc21,n,54,n,n,n,n,
CCn1c2ccccc2c2cc(CN3CCN(Cc4cc(OC)c(OC)cc4OC)CC3)ccc21,n,69.2,n,n,n,n,
Cc1cc(C)c(C)c(S(=O)(=O)Nc2ccc(C(=O)NCc3ccccn3)cc2)c1C,n,n,n,n,x,x,
COCCO[C@H]1[C@H](NC(=O)C(C)C)c2ccccc2C12CCN(C(=O)C1CCCC1)CC2,n,n,n,n,x,x,
O=C(c1ccc([N+](=O)[O-])cc1)N1CCN(Cc2ccccn2)CC1,n,64,n,n,n,n,
Fc1cccc(CN2CCN(C3CCCCC3)CC2)c1,n,72,n,n,n,n,
CSc1cccc(NC(=O)Cn2cc(Br)c([N+](=O)[O-])n2)c1,n,n,n,n,x,x,
CN(C)S(=O)(=O)c1cccc(-c2cn3cc(Cl)ccc3n2)c1,n,n,n,n,x,x,
CCOC(=O)c1c(-c2ccc(OC)cc2)csc1NC(=O)CCCC(=O)O,n,n,n,n,x,x,
CCc1ccc(CN2CCN(C3CCCCC3)CC2)cc1,n,62.2,n,n,n,n,
COc1cccc(CN2CCCC(C(=O)NN)C2)c1OC (configuration not stated),n,55,n,n,n,n,
C=CCNC(=O)c1ccccc1NS(=O)(=O)c1cccs1,n,n,n,n,x,x,
SMILES,GPR151 activ,MITF inh,TEAD-YAP inh,FBW7 activator,MITF inh conf,AS interf ctr,others
Cc1ccc(NC(=O)C(Cc2c[nH]c3ccccc23)NC(=O)OC(C)(C)C)cc1 (configuration not stated),n,62,n,n,n,n,
CCOC(=O)c1ccc(N2C(=O)C(Cl)=C(Nc3ccccc3C(=O)O)C2=O)cc1,n,56,n,n,n,n,
COc1cccc2cc(-c3csc(Nc4cccc(F)c4)n3)c(=O)oc12,n,54.9,n,n,n,n,
O=C(CNCc1ccccn1)Nc1ccc([N+](=O)[O-])cc1C(=O)Nc1ccccc1F,n,75,n,n,n,n,
COc1ccccc1OCC#CCNC1CCCC1,n,55,n,n,n,n,
CC[n+]1c(-c2ccc(C)cc2)csc1Nc1c(C)cc(C)cc1C,n,n,n,n,x,x,
O=C(Nc1ccc2c(c1)CN(Cc1cccnc1)CC2)C1CCCO1 (configuration not stated),n,n,n,n,x,x,
COc1ccc(CN2CCN(C3CCCCC3)CC2)c(OC)c1OC,n,76,n,n,n,n,
Cc1nccn1Cc1ccc(O)c2ncccc12,n,82,n,n,103,101,
O=C(Nc1c2c(nn1-c1ccc(Cl)cc1)CSC2)c1cc([N+](=O)[O-])ccc1Cl,n,n,n,n,x,x,
CC(C)NC(=O)C1CCN(Cc2ccc(C(F)(F)F)cc2)CC1,n,52,n,n,n,n,
CCC(C)NC(=O)C1CCN(S(=O)(=O)c2cccc3nsnc23)CC1 (configuration not stated),n,n,n,n,x,x,
COc1cc(/C=C2\NC(=S)NC2=O)cc(OC)c1O,n,n,n,n,x,x,
CC1CCCC(NC(=O)CN(C)S(=O)(=O)c2cccc3cccnc23)C1C (configuration not stated),n,64,n,n,n,n,
Cn1c(SCC(=O)O)nnc1-c1cnccn1,n,61,n,n,n,n,
CC1(C)C2CCC1(C)C(NCC(O)COCc1ccccc1F)C2 (configuration not stated),n,65.1,n,n,n,n,
CCOC(=O)c1c(C)oc(NC(=O)c2ccc([N+](=O)[O-])cc2Cl)c1C#N,n,53.8,n,n,n,n,
Clc1ccc2c(c1)CC(c1nc(Nc3cncnc3)c3ccccc3n1)CO2 (configuration not stated),n,51,n,n,55,n,AlphaScreen DR=n
CC(=O)c1ccc(NC2=C(N3CCOCC3)C(=O)c3ccccc3C2=O)cc1,n,n,n,n,x,x,
CNc1nc(Nc2ccc(C)c(C)c2)c2nccnc2n1,n,n,n,n,x,x,
COC(=O)c1ccccc1NC(=O)Cn1nc([N+](=O)[O-])c(Cl)c1C,n,n,n,n,x,x,
Nc1cccc2c1C(=O)N(C(=O)CCN1C(=O)c3ccccc3C1=O)C2=O,n,n,n,n,x,x,
Cc1occc1C(=O)N/N=C/C=C/c1ccco1,n,80,n,n,44,n,AlphaScreen DR=n
CC(C)NC(=O)c1ccc2c(=O)n(CCC3=CCCCC3)c(=S)[nH]c2c1,n,84,n,n,n,n,
COC(=O)CC1=NN(c2nc3ccccc3[nH]2)C(=O)C1,n,78.9,n,n,69.6,96.9,
SMILES,GPR151 activ,MITF inh,TEAD-YAP inh,FBW7 activator,MITF inh conf,AS interf ctr,others
COc1ccc(CN2CCN(CC3CC4C=CC3C4)CC2)c(OC)c1 (configuration not stated),n,72,n,n,n,n,
COc1ccc(-c2n[nH]c(=S)n2/N=C/c2cc(OC)ccc2OC)cc1,n,55.2,n,n,n,n,
COc1ccc(C(=O)NCC(=O)NCC(=O)OCc2ccccc2)cc1,n,54,n,n,n,n,
Cc1ccc(OCCN2CCOCC2)c(Br)c1,n,64,n,n,n,n,
CC(C(=O)N1CCC(n2nccc2NC(=O)Nc2cccc(F)c2)CC1)c1ccccc1 (configuration not stated),n,n,n,n,x,x,
Cc1cccc(CN2CCN(S(=O)(=O)c3ccccc3[N+](=O)[O-])CC2)c1,n,59,n,n,45,n,AlphaScreen DR=n
